Among the data in PubChem BioAssay (EPA / NIEHS) are outcome and AC50 values, retold here.

Results filed as inconclusive are left out. The source made the active and inactive calls. How the source made its calls: active means hit-call score of the fitted dose curve at least 0.9, where 1 is the maximum; inconclusive means response in the unintended direction; inactive means score below 0.9.

What is called AC50 is the concentration at which the activity in the assay is half-maximal.

Experiment [1] concerns the target frog Thyroid hormone Receptor alpha (TRa), thra-a (gene 397942) (UniProt P15204). Nature of the experiment: ATG_frTRa_XSP1: Attagene TRANS-FACTORIAL Multi-Species (XSP1) HepG2 Assay for frog Thyroid hormone Receptor alpha (TRa) (AID 2283804). Put shortly: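 Reporter transcript induction, measured by RT-PCR with 6-FAM labelling and capillary electrophoresis, 24 hr after dosing transiently transfected HepG2 cells expressing a frog TRa-GAL4 fusion; medium contained 3 nM 6-alpha-fluorotestosterone; increase over DMSO scored.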

The target of experiment [2] is human Thyroid hormone Receptor alpha (TRa), THRA (gene 7067) (UniProt P10827). Nature of the experiment: ATG_hTRa_XSP1: Attagene TRANS-FACTORIAL Multi-Species (XSP1) HepG2 Assay for human Thyroid hormone Receptor alpha (TRa) (AID 2283805). A digest of the protocol: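 Reporter transcripts from the human TRa-Gal4 TRANS unit quantified by RT-PCR, fluorescent labeling and capillary electrophoresis after 24 hours of chemical exposure in transfected HepG2 cells; medium contains 3 nM 6-alpha-fluorotestosterone. Positive direction fit against DMSO.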

In experiment [3] the test system is turtle Thyroid Hormone Receptor, alpha (TRa), gene 101949057. The experiment in a line: ATG_trTRa_XSP1: Attagene TRANS-FACTORIAL Multi-Species (XSP1) HepG2 Assay for turtle Thyroid Hormone Receptor, alpha (TRa) (AID 2283806). Put shortly:
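After 24 h chemical exposure, reporter transcripts were measured by RT-PCR with fluorescent primer extension, HpaI digestion and capillary electrophoresis. Cells were transiently transfected HepG2 expressing exogenous NR-Gal4 chimeras; medium contained 3 nM 6-alpha-fluorotestosterone; fitted upward relative to DMSO.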

Experiment [4] deals with human Thyroid hormone Receptor beta (TRb), THRB (gene 7068) (UniProt P10828). The experiment in a line: ATG_hTRb_XSP1: Attagene TRANS-FACTORIAL Multi-Species (XSP1) HepG2 Assay for human Thyroid hormone Receptor beta (TRb) (AID 2283808). A digest of the protocol:
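Readout is reporter mRNA induction measured by RT-PCR, fluorescent labelling and capillary electrophoresis, fitted upward relative to DMSO. Transiently transfected human HepG2 cells expressing NR-Gal4 chimeras were dosed for 24 h, medium containing 3 nM 6-alpha-fluorotestosterone.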

Experiment [5] concerns the target zebrafish Thyroid Hormone Receptor beta (TRb), thrb (gene 30607) (UniProt Q9PVE4). The experiment in a line: ATG_zfTRb_XSP1: Attagene TRANS-FACTORIAL Multi-Species (XSP1) HepG2 Assay for zebrafish Thyroid Hormone Receptor beta (TRb) (AID 2283809). Put shortly: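 HepG2 cells transiently transfected with multiplexed GAL4-UAS reporter units expressing chimeric zebrafish TRb–Gal4. Dosed 24 h with 3 nM 6-alpha-fluorotestosterone present; reporter mRNA measured by RT-PCR, HpaI digestion and capillary electrophoresis; gain of signal versus DMSO.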

Experiment [6] in a line: ATG_XTT_Cytotoxicity_XSP1: Cytotoxicity Assessment in the Attagene TRANS-FACTORIAL Multi-Species (XSP1) HepG2 Assay (AID 2283810). A digest of the protocol: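 XTT viability readout taken at 24 hours post-dosing in HepG2 liver cells co-treated with 3 nM 6-alpha-fluorotestosterone. Signal loss relative to DMSO controls reflects cytotoxicity.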
Experiment [7] is described as follows: ATG_M_06_XSP2: Attagene TRANS-FACTORIAL Multi-Species (XSP2) HepG2 Assay for M06 Transcription Factor (Internal Marker) (AID 2283811).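 Further: internal background marker reporter mRNA measured by RT-PCR and capillary electrophoresis; hits are increases in signal above the DMSO baseline.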 Put shortly: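 Internal-marker reporter transcript, quantified by RT-PCR, 6-FAM labelling, HpaI digestion and capillary electrophoresis, 24 hours after dosing transfected HepG2 cells with 3 nM 6-alpha-fluorotestosterone and 1.5 nM norgestrel present; DMSO baseline.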

The subject of experiment [8] is turtle Estrogen Receptor (ERa), gene 101933533. The experiment in a line: ATG_trERa_XSP2: Attagene TRANS-FACTORIAL Multi-Species (XSP2) HepG2 Assay for turtle Estrogen Receptor (ERa) (AID 2283812).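 Further: actives raise reporter signal above DMSO so AC50 reflects agonist activity.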 A digest of the protocol:
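Readout is reporter mRNA quantified by RT-PCR with capillary electrophoresis after 24 h compound exposure, increase relative to DMSO. Uses transiently transfected human HepG2 liver cells carrying a chimeric turtle ERa-Gal4 receptor driving GAL4-UAS reporters.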

For experiment [9], the target named is Estrogen receptor beta (Homo sapiens) (UniProt Q92731). The experiment in a line: ATG_hERb_XSP2: Attagene TRANS-FACTORIAL Multi-Species (XSP2) HepG2 Assay for human Estrogen Receptor (ERb) (AID 2283813).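 Further: actives raise reporter mRNA above DMSO so AC50 reflects agonist induction.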 A digest of the protocol:
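Transient TRANS reporter system in HepG2: after 24 h of chemical, RNA is reverse-transcribed, reporter cDNA amplified, FAM-labelled and sized by capillary electrophoresis. Induction of the human ERb-Gal4 reporter is measured relative to DMSO.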

The target of experiment [10] is GAL4 Transcription Factor (Internal Marker), GAL4 (gene 855828) (UniProt P04386). Nature of the experiment: ATG_GAL4_XSP2: Attagene TRANS-FACTORIAL Multi-Species (XSP2) HepG2 Assay for GAL4 Transcription Factor (Internal Marker) (AID 2283814).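 Further: GAL4 reporter mRNA background control in MRTU transfected cells not a receptor target.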 Put shortly:
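Background-control readout: gain-of-signal fitted against DMSO. After 24 h exposure of transfected HepG2 (MRTU, GAL4-UAS reporters; 3 nM 6-alpha-fluorotestosterone, 1.5 nM norgestrel present), transcripts quantified by RT-PCR and capillary electrophoresis fluorescence.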

In experiment [11] the test system is turtle Androgen Receptor (AR), gene 101947425. Nature of the experiment: ATG_trAR_XSP2: Attagene TRANS-FACTORIAL Multi-Species (XSP2) HepG2 Assay for turtle Androgen Receptor (AR) (AID 2283815). Put shortly:
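Reporter transcripts were quantified via RT-PCR and capillary electrophoresis and fitted upward against DMSO. Transiently transfected human HepG2 cells carrying NR-Gal4 chimeras were exposed 24 h, with 3 nM 6-alpha-fluorotestosterone plus 1.5 nM norgestrel added.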

The target of experiment [12] is chicken Estrogen Receptor (ERa), ESR1 (gene 396099) (UniProt P06212). The experiment in a line: ATG_chERa_XSP2: Attagene TRANS-FACTORIAL Multi-Species (XSP2) HepG2 Assay for chicken Estrogen Receptor (ERa) (AID 2283817).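 Further: actives raise reporter signal above DMSO so AC50 reflects ER activation.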 Put shortly:
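Reporter mRNA induction read by RT-PCR, fluorescent labelling and capillary electrophoresis after 24 h exposure; positive-direction fit against DMSO baseline. HepG2 cells transfected with multiplexed GAL4-UAS units including chicken ERa chimera; medium contained 3 nM 6-alpha-fluorotestosterone plus 1.5 nM norgestrel.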

In experiment [13] the test system is zebrafish Estrogen Receptor (ER2a), gene 317734. Nature of the experiment: ATG_zfER2a_XSP2: Attagene TRANS-FACTORIAL Multi-Species (XSP2) HepG2 Assay for zebrafish Estrogen Receptor (ER2a) (AID 2283818).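 Further: hits raise reporter mRNA so AC50 reflects activation of zebrafish ER2a.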 Put shortly:
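Multiplexed trans-reporter readout: RT-PCR then capillary electrophoresis of reporter transcripts after 24 h compound treatment. Human HepG2 carries transfected zebrafish ER2a-Gal4 chimera; 3 nM 6-alpha-fluorotestosterone plus 1.5 nM norgestrel present. Induction scored against DMSO.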

Experiment [14] deals with chicken Androgen Receptor (AR), gene 422165. The experiment in a line: ATG_chAR_XSP2: Attagene TRANS-FACTORIAL Multi-Species (XSP2) HepG2 Assay for chicken Androgen Receptor (AR) (AID 2283819).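 Further: hits raise reporter mRNA above DMSO so potency is for activation.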 Put shortly: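 Readout is reporter mRNA induction via RT-PCR/capillary electrophoresis after 24 h chemical exposure, positive direction relative to DMSO. Transiently transfected HepG2 express chimeric chicken AR–GAL4; AR stimulated by 3 nM 6-alpha-fluorotestosterone and 1.5 nM norgestrel.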

The test system of experiment [15] is frog Estrogen Receptor (ER), gene 398734. Nature of the experiment: ATG_frER1_XSP2: Attagene TRANS-FACTORIAL Multi-Species (XSP2) HepG2 Assay for frog Estrogen Receptor (ER) (AID 2283821).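 Further: hits raise reporter mRNA above DMSO baseline so potency means agonist or activator.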 Put shortly:
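HepG2 cells transiently transfected with multiplexed GAL4-UAS reporter units expressing chimeric NR-Gal4 proteins (TRANS format) were dosed for 24 h. Reporter mRNA was quantified by RT-PCR, FAM primer extension, HpaI digestion and capillary electrophoresis; gain of signal relative to DMSO.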

Experiment [16] has as its system zebrafish Estrogen Receptor (ER2b), gene 317733. Nature of the experiment: ATG_zfER2b_XSP2: Attagene TRANS-FACTORIAL Multi-Species (XSP2) HepG2 Assay for zebrafish Estrogen Receptor (ER2b) (AID 2283823).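 Further: fitted upward as reporter gain over DMSO so potency reflects activation.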 A digest of the protocol:
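Cells used were HepG2, transiently transfected with chimeric nuclear receptor-Gal4 reporter units. After 24 h of chemical treatment, reporter transcripts were amplified by RT-PCR, labelled and sized by capillary electrophoresis, with induction analysed relative to DMSO.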

Experiment [17] concerns the target Estrogen receptor (Homo sapiens) (UniProt P03372). Nature of the experiment: ATG_hERa_XSP2: Attagene TRANS-FACTORIAL Multi-Species (XSP2) HepG2 Assay for human Estrogen Receptor (ERa) (AID 2283827). A digest of the protocol:
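Trans-activation of exogenous human ERa-Gal4 chimera read in HepG2 as reporter transcript after 24 h exposure; medium included 3 nM 6-alpha-fluorotestosterone and 1.5 nM norgestrel. Quantified by RT-PCR with capillary electrophoresis, positive-direction fitting against DMSO.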

Experiment [18] deals with zebrafish Thyroid Hormone Receptor alpha (TRa), thraa (gene 30670) (UniProt Q98867). The experiment in a line: ATG_zfTRa_XSP1: Attagene TRANS-FACTORIAL Multi-Species (XSP1) HepG2 Assay for zebrafish Thyroid Hormone Receptor alpha (TRa) (AID 2283807). Put shortly: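 Reporter transcripts driven by a chimeric zebrafish TRa–Gal4 protein were measured by RT-PCR with fluorescent labelling and capillary electrophoresis. These came from transiently transfected HepG2 cells after 24 h chemical exposure, with 3 nM 6-alpha-fluorotestosterone added; baseline was DMSO.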

The target in experiment [19] is Nuclear receptor subfamily 1 group I member 2 (Mus musculus) (UniProt O54915). The experiment in a line: ATG_mPXR_XSP1: Attagene TRANS-FACTORIAL Multi-Species (XSP1) HepG2 Assay for mouse Pregnane X Receptor (PXR) (AID 2283803). A digest of the protocol: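 Transiently transfected HepG2 cells expressing a receptor-Gal4 chimera drive a GAL4-UAS reporter; 3 nM 6-alpha-fluorotestosterone included. Reporter mRNA read 24 h post-dose by RT-PCR and capillary electrophoresis; gain of signal relative to DMSO.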

For experiment [20], the target named is zebrafish Estrogen Receptor (ER1), esr1 (gene 259252) (UniProt P57717). Nature of the experiment: ATG_zfER1_XSP2: Attagene TRANS-FACTORIAL Multi-Species (XSP2) HepG2 Assay for zebrafish Estrogen Receptor (ER1) (AID 2283816). A digest of the protocol: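 After 24 h compound exposure, RNA from transfected HepG2 cells was reverse-transcribed and reporter transcripts resolved by capillary electrophoresis. The TRANS format reads exogenous zebrafish ER1-Gal4 chimera activity on GAL4-UAS elements; gain of signal against DMSO.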

Sequence of human Thyroid hormone Receptor alpha (TRa), THRA (gene 7067) (P10827 whole entry, looked up, the tested form may be a part): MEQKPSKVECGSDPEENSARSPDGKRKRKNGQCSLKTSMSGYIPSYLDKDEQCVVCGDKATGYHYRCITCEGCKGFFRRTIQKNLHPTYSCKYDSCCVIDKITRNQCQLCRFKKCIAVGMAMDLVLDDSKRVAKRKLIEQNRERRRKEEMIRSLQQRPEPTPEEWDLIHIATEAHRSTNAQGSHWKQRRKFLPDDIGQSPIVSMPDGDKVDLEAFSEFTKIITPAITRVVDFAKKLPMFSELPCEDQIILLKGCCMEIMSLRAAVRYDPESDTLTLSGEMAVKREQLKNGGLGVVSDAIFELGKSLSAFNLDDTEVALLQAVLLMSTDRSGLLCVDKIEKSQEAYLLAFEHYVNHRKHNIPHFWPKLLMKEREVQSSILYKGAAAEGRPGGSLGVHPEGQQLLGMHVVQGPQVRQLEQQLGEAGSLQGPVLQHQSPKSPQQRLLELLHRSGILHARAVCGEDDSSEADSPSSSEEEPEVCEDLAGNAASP
Sequence of frog Thyroid hormone Receptor alpha (TRa), thra-a (gene 397942) (P15204 whole entry, looked up, the tested form may be a part): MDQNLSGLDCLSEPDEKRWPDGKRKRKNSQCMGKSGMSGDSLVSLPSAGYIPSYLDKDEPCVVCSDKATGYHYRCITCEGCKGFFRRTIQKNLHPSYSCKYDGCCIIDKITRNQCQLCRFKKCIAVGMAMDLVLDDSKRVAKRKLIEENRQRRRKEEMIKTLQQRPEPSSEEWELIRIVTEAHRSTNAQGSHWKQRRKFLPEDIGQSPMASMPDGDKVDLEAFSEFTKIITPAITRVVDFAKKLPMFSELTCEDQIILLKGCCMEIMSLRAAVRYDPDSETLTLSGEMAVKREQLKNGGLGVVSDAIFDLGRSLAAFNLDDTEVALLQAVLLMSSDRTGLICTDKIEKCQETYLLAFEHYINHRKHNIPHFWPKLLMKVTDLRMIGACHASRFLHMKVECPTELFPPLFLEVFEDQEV
Sequence of human Thyroid hormone Receptor beta (TRb), THRB (gene 7068) (P10828 whole entry, looked up, the tested form may be a part): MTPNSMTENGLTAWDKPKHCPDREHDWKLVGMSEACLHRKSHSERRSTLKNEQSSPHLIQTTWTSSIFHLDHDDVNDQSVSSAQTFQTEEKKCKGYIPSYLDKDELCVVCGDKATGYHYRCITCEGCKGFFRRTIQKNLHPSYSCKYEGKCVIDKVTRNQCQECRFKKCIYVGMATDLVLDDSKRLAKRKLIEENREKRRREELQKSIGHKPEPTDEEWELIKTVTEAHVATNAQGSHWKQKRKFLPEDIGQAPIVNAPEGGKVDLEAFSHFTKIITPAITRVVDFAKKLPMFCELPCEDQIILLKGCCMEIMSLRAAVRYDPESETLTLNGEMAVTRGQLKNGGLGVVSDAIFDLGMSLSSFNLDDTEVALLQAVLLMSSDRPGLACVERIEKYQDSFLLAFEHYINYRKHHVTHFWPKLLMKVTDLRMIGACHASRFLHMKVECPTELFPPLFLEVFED
Sequence of zebrafish Thyroid Hormone Receptor beta (TRb), thrb (gene 30607) (Q9PVE4 whole entry, looked up, the tested form may be a part): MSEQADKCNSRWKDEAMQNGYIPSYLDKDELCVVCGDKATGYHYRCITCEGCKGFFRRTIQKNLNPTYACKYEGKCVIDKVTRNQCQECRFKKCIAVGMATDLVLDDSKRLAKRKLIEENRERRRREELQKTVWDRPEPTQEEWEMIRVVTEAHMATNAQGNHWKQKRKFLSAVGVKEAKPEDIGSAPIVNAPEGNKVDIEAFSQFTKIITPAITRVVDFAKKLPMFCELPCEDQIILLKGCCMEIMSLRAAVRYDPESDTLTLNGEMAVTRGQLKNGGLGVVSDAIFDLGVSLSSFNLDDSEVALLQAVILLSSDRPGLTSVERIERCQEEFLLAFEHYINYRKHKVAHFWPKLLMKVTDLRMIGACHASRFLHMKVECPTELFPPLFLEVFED
Sequence of zebrafish Thyroid Hormone Receptor alpha (TRa), thraa (gene 30670) (Q98867 whole entry, looked up, the tested form may be a part): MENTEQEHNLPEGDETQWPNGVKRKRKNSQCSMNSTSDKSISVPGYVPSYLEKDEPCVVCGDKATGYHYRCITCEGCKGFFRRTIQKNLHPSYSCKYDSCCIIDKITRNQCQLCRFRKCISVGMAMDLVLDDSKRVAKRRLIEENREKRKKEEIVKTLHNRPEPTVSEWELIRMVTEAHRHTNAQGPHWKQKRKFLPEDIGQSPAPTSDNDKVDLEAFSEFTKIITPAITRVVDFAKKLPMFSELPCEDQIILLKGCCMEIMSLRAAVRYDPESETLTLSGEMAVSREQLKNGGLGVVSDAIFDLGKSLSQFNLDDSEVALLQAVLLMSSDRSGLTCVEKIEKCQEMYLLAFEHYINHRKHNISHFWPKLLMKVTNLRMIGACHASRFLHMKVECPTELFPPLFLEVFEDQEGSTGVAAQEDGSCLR
Sequence of Estrogen receptor beta (Homo sapiens) (Q92731 whole entry, looked up, the tested form may be a part): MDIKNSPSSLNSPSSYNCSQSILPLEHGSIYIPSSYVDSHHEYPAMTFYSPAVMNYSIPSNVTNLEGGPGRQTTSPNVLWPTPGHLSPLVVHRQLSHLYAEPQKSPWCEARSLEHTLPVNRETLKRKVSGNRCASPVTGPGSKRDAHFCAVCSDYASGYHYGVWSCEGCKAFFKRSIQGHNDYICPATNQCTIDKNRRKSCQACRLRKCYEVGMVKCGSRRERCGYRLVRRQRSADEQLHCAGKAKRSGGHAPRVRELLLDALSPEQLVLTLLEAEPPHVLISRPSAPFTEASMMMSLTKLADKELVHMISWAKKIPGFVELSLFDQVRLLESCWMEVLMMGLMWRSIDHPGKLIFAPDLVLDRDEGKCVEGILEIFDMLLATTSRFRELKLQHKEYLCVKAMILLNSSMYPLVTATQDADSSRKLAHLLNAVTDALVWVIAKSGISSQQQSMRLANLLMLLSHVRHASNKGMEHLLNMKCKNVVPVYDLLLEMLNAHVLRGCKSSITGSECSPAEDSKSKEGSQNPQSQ
Sequence of Estrogen receptor (Homo sapiens) (P03372 whole entry, looked up, the tested form may be a part): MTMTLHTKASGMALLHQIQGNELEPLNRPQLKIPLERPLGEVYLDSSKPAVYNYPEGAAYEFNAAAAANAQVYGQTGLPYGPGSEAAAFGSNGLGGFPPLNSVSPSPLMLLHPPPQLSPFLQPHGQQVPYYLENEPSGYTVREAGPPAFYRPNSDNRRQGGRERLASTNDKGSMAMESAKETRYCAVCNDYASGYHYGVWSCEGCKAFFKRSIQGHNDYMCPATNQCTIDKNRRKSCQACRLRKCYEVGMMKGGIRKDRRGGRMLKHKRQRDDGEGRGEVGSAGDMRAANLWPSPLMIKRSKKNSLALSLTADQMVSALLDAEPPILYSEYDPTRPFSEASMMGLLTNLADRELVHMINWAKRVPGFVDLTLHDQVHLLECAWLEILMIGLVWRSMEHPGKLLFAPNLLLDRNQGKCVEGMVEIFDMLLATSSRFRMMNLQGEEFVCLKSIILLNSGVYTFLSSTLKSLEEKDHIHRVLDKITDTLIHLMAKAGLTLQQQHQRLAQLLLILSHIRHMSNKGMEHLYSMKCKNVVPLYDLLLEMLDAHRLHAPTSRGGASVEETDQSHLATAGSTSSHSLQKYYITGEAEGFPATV
Sequence of chicken Estrogen Receptor (ERa), ESR1 (gene 396099) (P06212 whole entry, looked up, the tested form may be a part): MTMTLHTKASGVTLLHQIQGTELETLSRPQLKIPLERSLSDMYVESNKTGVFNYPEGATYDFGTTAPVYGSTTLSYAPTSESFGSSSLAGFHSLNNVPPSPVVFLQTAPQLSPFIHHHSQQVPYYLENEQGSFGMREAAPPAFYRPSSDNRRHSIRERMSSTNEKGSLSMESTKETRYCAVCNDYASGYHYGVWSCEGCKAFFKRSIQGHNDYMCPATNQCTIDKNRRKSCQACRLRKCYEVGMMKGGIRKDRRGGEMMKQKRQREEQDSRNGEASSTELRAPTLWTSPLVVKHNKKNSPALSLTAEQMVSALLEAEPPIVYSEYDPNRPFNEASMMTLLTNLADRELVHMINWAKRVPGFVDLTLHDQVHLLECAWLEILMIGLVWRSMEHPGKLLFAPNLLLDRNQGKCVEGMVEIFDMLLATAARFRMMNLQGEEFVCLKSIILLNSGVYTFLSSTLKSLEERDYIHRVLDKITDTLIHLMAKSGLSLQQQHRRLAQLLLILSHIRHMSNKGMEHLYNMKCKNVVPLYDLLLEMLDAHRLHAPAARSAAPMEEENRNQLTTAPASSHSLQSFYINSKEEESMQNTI
Sequence of GAL4 Transcription Factor (Internal Marker), GAL4 (gene 855828) (P04386 whole entry, looked up, the tested form may be a part): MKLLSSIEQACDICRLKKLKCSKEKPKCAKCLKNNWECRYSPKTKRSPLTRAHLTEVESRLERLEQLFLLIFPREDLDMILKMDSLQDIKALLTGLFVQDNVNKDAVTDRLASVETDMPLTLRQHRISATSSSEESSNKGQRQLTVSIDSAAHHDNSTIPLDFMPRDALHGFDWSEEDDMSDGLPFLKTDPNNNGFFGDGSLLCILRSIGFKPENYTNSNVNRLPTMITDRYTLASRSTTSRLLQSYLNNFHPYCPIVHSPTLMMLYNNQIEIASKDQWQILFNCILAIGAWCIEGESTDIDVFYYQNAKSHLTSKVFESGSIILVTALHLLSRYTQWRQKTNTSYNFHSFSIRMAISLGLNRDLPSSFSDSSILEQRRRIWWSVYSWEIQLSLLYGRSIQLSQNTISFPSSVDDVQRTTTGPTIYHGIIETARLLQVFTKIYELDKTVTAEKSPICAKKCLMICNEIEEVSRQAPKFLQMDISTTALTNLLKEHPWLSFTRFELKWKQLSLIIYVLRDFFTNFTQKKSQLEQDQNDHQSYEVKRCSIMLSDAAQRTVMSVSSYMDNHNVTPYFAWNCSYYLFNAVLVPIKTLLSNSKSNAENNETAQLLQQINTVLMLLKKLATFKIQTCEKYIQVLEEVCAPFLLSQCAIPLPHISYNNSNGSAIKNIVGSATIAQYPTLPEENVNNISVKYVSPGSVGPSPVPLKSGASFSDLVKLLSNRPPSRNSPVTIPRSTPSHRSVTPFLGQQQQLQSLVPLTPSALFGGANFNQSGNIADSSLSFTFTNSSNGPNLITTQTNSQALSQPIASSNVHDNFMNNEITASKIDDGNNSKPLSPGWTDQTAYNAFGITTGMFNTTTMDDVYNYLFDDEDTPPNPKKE

`C=CCc1cc(S(=O)(=O)c2ccc(O)c(CC=C)c2)ccc1O`: the outcome in [1], in experiment [2], in [4], in experiment [5], in experiment [7] and in experiment [9] was inactive. In addition, the compound was classed as inactive in experiment [10], in experiment [11] and in [13]. The AC50 in experiment [3] is 100 µM (active); in experiment [6], 160 µM (active); in experiment [8], 8.75 µM (active); in experiment [12], 3.5 µM (active); in experiment [14], 8.4 µM (active); in experiment [15], 8.79 µM (active). The results for the AC50 in experiment [16] and in [17] were 17.4 µM (active) and 2.71 µM (active), respectively.
For `CCN(CC)C(=S)SSC(=S)N(CC)CC`, the compound was called inactive in experiment [1], in experiment [2], in [3], in experiment [18], in [4] and in experiment [5]. Moreover, the result in experiment [7] and in experiment [16] was inactive. In addition, in experiment [6], the AC50 is 30.8 µM (active).
As to `CC(C)C(=O)Nc1ccc([N+](=O)[O-])c(C(F)(F)F)c1`, the AC50 in [19] was 27.4 µM (active); in [1], 63.9 µM (active); in experiment [2], 29 µM (active); in [3], 22.7 µM (active); in experiment [18] it was 18.3 µM (active); in [4], 100 µM (active). For the same compound, the half-maximal activity concentration (AC50) in experiment [5] was 40.2 µM (active); in experiment [15], 26.3 µM (active); in [16], 70.8 µM (active); in [17], 27.2 µM (active). In addition, the compound was called inactive in experiment [6], in [7], in [8], in experiment [9], in experiment [20] and in experiment [12]. In addition, in experiment [13], the call was inactive.
